The record followed here is ChEMBL document CHEMBL4303122, “Identification of potential treatments for COVID-19 through artificial intelligence-enabled phenomic analysis of human cells infected with SARS-CoV-2” (2020).

The full ranking holds about 1,600 compounds; the median of “Hit score” is about 0.13, and the highest 2% start at about 0.46. The entries come from a sample that favours the highest values as a whole.

The test system of this experiment is SARS-CoV-2. Briefly: Antiviral activity against SARS-CoV-2 (USA-WA1/2020 strain) measured by imaging in HRCE cells at MOI 0.4 after 96 hrs (reported as hit score from 0-1 for on-disease vs off-disease activity: scores >0.6 considered hits). It is filed as functional, Homo sapiens.
On to `COc1ccc2c(c1)c(CC(=O)OCC(C(=O)O)c1ccccc1)c(C)n2C(=O)c1ccc(Cl)cc1` (stereo unspecified), for which the Hit score is 0.05914. `COc1ccc(-c2cc(=O)c3c(O)c(OC)c(O)cc3o2)cc1OC` [EUPATILIN] returned a Hit score of 0.2352. Consider `COc1cc(Nc2ncc(F)c(Nc3ccc4c(n3)NC(=O)C(C)(C)O4)n2)cc(OC)c1OC` [R-406], for which the Hit score is listed as 0.1646.

Consider `COc1cc2c(Oc3ccc4[nH]c(C)cc4c3F)ccnc2cc1OCC1(N)CC1` [CATEQUENTINIB], for which the Hit score worked out at 0.165. Compound `O=C(O)CCC/C=C\CC1C(O)CC(O)C1/C=C/C(O)COc1cccc(Cl)c1` (stereo unspecified) [CLOPROSTENOL] showed a Hit score of -0.03107. The value for `CC[C@]1(O)C[C@@H]2CN(CCc3c([nH]c4ccccc34)[C@@](C(=O)OC)(c3cc4c(cc3OC)N(C)[C@H]3[C@@](O)(C(=O)OC)[C@H](OC(C)=O)[C@]5(CC)C=CCN6CC[C@]43[C@@H]65)C2)C1` [VINBLASTINE] was 0.2235; that for `CC(C)(C)NCC(O)COc1cccc2c1CCC(=O)N2` (stereo not drawn) [CARTEOLOL] was 0.1646; that for `Cc1ccc(NC(=O)C2(c3ccc4c(c3)OC(F)(F)O4)CC2)nc1-c1cccc(C(=O)O)c1` [LUMACAFTOR] was 0.04797. `CC(C)(C)NCC(O)COc1ccc(NC(=O)NC2CCCCC2)cc1` (stereo not drawn) [TALINOLOL] gave a Hit score of 0.1441.

Regarding `Nc1ncnc2c1ncn2[C@@H]1O[C@H](CO)[C@@H](O)[C@@H]1O` [VIDARABINE], the Hit score is -0.02251. Compound `OC(CCN1CCCCC1)(c1ccccc1)C1CCCCC1` (stereo unspecified) [TRIHEXYPHENIDYL] came in with a Hit score of 0.4673.

In the case of `CC(C)OC(=O)[C@H](C)N[P@](=O)(OC[C@H]1O[C@@H](n2ccc(=O)[nH]c2=O)[C@](C)(F)[C@@H]1O)Oc1ccccc1` [SOFOSBUVIR], the Hit score is 0.2045. As to `COC(=O)N[C@H](C(=O)N1CCC[C@H]1c1ncc(-c2ccc(-c3ccc(-c4cnc([C@@H]5CCCN5C(=O)[C@@H](NC(=O)OC)C(C)C)[nH]4)cc3)cc2)[nH]1)C(C)C`, the Hit score is -0.06011.

Compound `COc1ccc2c3c1O[C@H]1C[C@@H](O)C=C[C@@]31CCN(C)C2` [GALANTAMINE] displayed a Hit score of 0.2532. `N#Cc1ccnc(N2C(=O)CC[C@H]2C(=O)N(c2cncc(F)c2)[C@H](C(=O)NC2CC(F)(F)C2)c2ccccc2Cl)c1` [IVOSIDENIB] showed a Hit score of 0.2722. In turn, `COc1ccccc1OC(=O)c1ccccc1OC(C)=O` [GUACETISAL] yielded a Hit score of 0.1414. Turning to `Cc1cc(S(=O)(=O)[O-])c2c(C)ccc(C(C)C)cc1-2.[Na+]` [SODIUM GUALENATE], the Hit score came to 0.2044. In the case of `CC(C)CN(C[C@@H](O)[C@H](Cc1ccccc1)NC(=O)O[C@H]1CO[C@H]2OCC[C@H]21)S(=O)(=O)c1ccc(N)cc1` it was 0.38. The compound `O=C(O[C@H]1C[C@H]2CC[C@@H](C1)[N+]21CCCC1)C(O)(c1ccccc1)c1ccccc1` [TROSPIUM] returned a Hit score of 0.08693. In the case of `C[C@]12C=CC(=O)N[C@@H]1CC[C@@H]1[C@@H]2CC[C@]2(C)[C@@H](C(=O)Nc3cc(C(F)(F)F)ccc3C(F)(F)F)CC[C@@H]12` [DUTASTERIDE] it was 0.3162; in that of `O=C(O)[C@@H]1CCCN1` [PROLINE], 0.14. `CC(C)(C)CC(C)(C)c1ccc(OCCOCC[N+](C)(C)Cc2ccccc2)cc1` [BENZETHONIUM] came in with a Hit score of 0.03086. The compound `COc1cc2nccc(Oc3ccc(NC(=O)Nc4cc(C)on4)c(Cl)c3)c2cc1OC` [TIVOZANIB] registered a Hit score of 0.1611. With `C=C1CC[C@H](O)C/C1=C/C=C1\CCC[C@]2(C)[C@@H]([C@H](C)CC[C@@H](O)C(C)(C)O)CC[C@@H]12` [SECALCIFEROL], the Hit score was 0.3632. As to `CCC(CC)COC(=O)[C@H](C)N[P@](=O)(OC[C@H]1O[C@@](C#N)(c2ccc3c(N)ncnn23)[C@H](O)[C@@H]1O)Oc1ccccc1`, the Hit score was 0.9631.

`C=C1/C(=C\C=C2/CCC[C@]3(C)[C@@H]([C@H](C)OCCC(C)(C)O)CC[C@@H]23)C[C@@H](O)C[C@@H]1O` [MAXACALCITOL] gave a Hit score of -0.1282. As for `C[C@]12CC[C@@H]3c4ccc(O)cc4CC[C@H]3[C@@H]1CC[C@@H]2OC(=O)CCC1CCCC1` [ESTRADIOL CYPIONATE], the Hit score was 0.1681. In the case of `CN(C)C(=O)c1cc2cnc(Nc3ccc(N4CCNCC4)cn3)nc2n1C1CCCC1` [RIBOCICLIB] it was 0.1227. The compound `N=C(NCCCCCCNC(=N)NC(=N)Nc1ccc(Cl)cc1)NC(=N)Nc1ccc(Cl)cc1` [CHLORHEXIDINE] returned a Hit score of 0.08739. With `CN(C(=O)C(Cl)Cl)c1ccc(O)cc1` [DILOXANIDE], the Hit score came out at -0.0329. The compound `C=CC[N+]1([C@H]2C[C@H]3[C@@H]4CC[C@H]5C[C@H](O)[C@@H](N6CCOCC6)C[C@]5(C)[C@H]4CC[C@]3(C)[C@H]2OC(C)=O)CCCC1` [ROCURONIUM] gave a Hit score of 0.1086. Compound `CC1(C)S[C@@H]2[C@H](NC(=O)[C@H](N)c3ccc(O)cc3)C(=O)N2[C@H]1C(=O)[O-].[Na+]` [AMOXICILLIN SODIUM] displayed a Hit score of 0.05468. The value for `C=C1/C(=C\C=C2/CCC[C@]3(C)[C@@H]([C@H](C)/C=C/[C@@H](O)C4CC4)CC[C@@H]23)C[C@@H](O)C[C@@H]1O` [CALCIPOTRIENE] was 0.6212; that for `CCOC(=O)[C@H]1O[C@@H]1C(=O)N[C@@H](CC(C)C)C(=O)NCCC(C)C` [ALOXISTATIN] was 0.7896. In the case of `N#C[C@@]1(c2ccc3c(N)ncnn23)O[C@H](CO)[C@@H](O)[C@H]1O` [GS-441524] it was 0.865; in that of `C#C[C@]1(O)CC[C@H]2[C@@H]3CCC4=CC(=O)CC[C@@H]4[C@H]3CC[C@@]21C` [NORETHINDRONE], 0.1388; in that of `COc1cccc(Nc2c(C(N)=O)cnc3c(C)cc(S(=O)(=O)c4cccc(C(=O)N(C)C)c4)cc23)c1` [GSK-256066], -0.006373.

In the case of `COc1ccccc1OCCNCC(O)COc1cccc2[nH]c3ccccc3c12` (stereo unspecified) [CARVEDILOL], the Hit score is given as 0.5244. The compound `CC(C)/N=c1\cc2n(-c3ccc(Cl)cc3)c3ccccc3nc-2cc1Nc1ccc(Cl)cc1` [CLOFAZIMINE] had a Hit score of 0.5936.

Consider `CC(C)OC(=O)CCC/C=C\C[C@@H]1[C@@H](/C=C/C(F)(F)COc2ccccc2)[C@H](O)C[C@@H]1O` [TAFLUPROST], for which the Hit score amounted to 0.14. As for `CO[C@@]1(NC(=O)C2SC(=C(C(N)=O)C(=O)O)S2)C(=O)N2C(C(=O)O)=C(CSc3nnnn3C)CS[C@@H]21` (stereo partly drawn) [CEFOTETAN], the Hit score worked out at 0.1396. `Cc1ccc(/C=C2\CNC/C(=C\c3ccc(C)cc3)C2=O)cc1.Cl` registered a Hit score of 0.05741.

Compound `C=C1/C(=C\C=C2/CCC[C@]3(C)[C@@H]([C@H](C)/C=C/[C@H](C)C(C)C)CC[C@@H]23)C[C@@H](O)C[C@@H]1O` [DOXERCALCIFEROL] registered a Hit score of 0.4621.

`C[C@H](CCC(=O)O)[C@H]1CC[C@H]2[C@@H]3[C@@H](O)C[C@@H]4C[C@H](O)CC[C@]4(C)[C@H]3CC[C@]12C` [URSODIOL] displayed a Hit score of 0.2784. The value for `C#Cc1cccc(Nc2ncnc3cc4c(cc23)OCCOCCOCCO4)c1` [ICOTINIB] was 0.1043; that for `C[C@H]1[C@H](OC(=O)CCC(=O)O)O[C@@H]2O[C@@]3(C)CC[C@H]4[C@H](C)CC[C@@H]1[C@@]24OO3` [ARTESUNATE] was 0.2142.
